Test results: PubChem BioAssay AID1159580 (chemical genetic matrix, 2015)
Screen size: about 5,500 compounds; about 2,000 (36%) were called active. Roughly 18% stayed inconclusive and do not appear here. Rule as the data show it: active = normalized growth mostly below about 0.91 (no sharp cut-off); inconclusive = no clear call, values can overlap the other calls; inactive = mostly above about 0.92. Some of the results follow.

Experiment: chemical genetic growth profiling, strain panel (AID 1159580);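 also: tested at 20 µM; growth read once vehicle control cultures reached saturation at 30 °C; 1 = growth at the plate median or of vehicle wells; lower values mean less growth of the strain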
Details: S. cerevisiae deletion strains, growth OD

Measured: normalized growth

COC(=O)[C@@H]1OC(=O)C2OC23[C@@]1(C)CCC1[C@@]2(C)CCC(=O)C(C)(C)C2C[C@@H](OC(C)=O)[C@]13C (stereo not given in full)
inactive: locus YAL021C, strain ccr4, active compounds read low 1.01 | locus YAL026C, strain drs2, active compounds read low 1.01 | locus YAL030W, strain snc1, active compounds read low 1.01 | locus YBL061C, strain skt5, active compounds read low 1.01 | locus YBR009C, strain hhf1, active compounds read low 1.01 | locus YBR021W, strain FUR4, active compounds read low 1.03 | locus YBR023C, strain chs3, active compounds read low 1.01 | locus YBR171W, strain sec66, active compounds read low 1.02 | locus YBR229C, strain ROT2, active compounds read low 1.01 | locus YBR231C, strain swc5, active compounds read low 1.01 | locus YBR279W, strain paf1, active compounds read low 1.02 | locus YCL011C, strain gbp2, active compounds read low 1.01 | locus YCL016C, strain dcc1, active compounds read low 1.02 | locus YCL029C, strain bik1, active compounds read low 1.04 | locus YCL061C, strain MRC1, active compounds read low 1.01 | locus YCL069W, strain vba3, active compounds read low 1.01 | locus YCR088W, strain abp1, active compounds read low 1.02 | locus YDL005C, strain med2, active compounds read low 1.02 | locus YDL035C, strain GPR1, active compounds read low 1.05 | locus YDL040C, strain nat1, active compounds read low 1.02 | locus YDL074C, strain BRE1, active compounds read low 1.14 | locus YDL101C, strain DUN1, active compounds read low 1.04 | locus YDL185W, strain tfp1, active compounds read low 1.01 | locus YDL192W, strain arf1, active compounds read low 1.02 | locus YDR001C, strain nth1, active compounds read low 1.01 | locus YDR069C, strain doa4, active compounds read low 1.02 | locus YDR101C, strain arx1, active compounds read low 1.01 | locus YDR137W, strain rgp1, active compounds read low 1.01 | locus YDR159W, strain sac3, active compounds read low 1.01 | locus YDR162C, strain NBP2, active compounds read low 1.04 | locus YDR195W, strain ref2 0.999 | locus YDR297W, strain sur2, active compounds read low 1.01 | locus YDR318W, strain mcm21, active compounds read low 1.02 | locus YDR334W, strain swr1, active compounds read low 1.02 | locus YDR335W, strain msn5, active compounds read low 1.02 | locus YDR388W, active compounds read low 1.01 | locus YDR392W, strain spt3, active compounds read low 1.01 | locus YDR502C, strain sam2, active compounds read low 1.01 | locus YEL003W, strain gim4, active compounds read low 1.02 | locus YEL037C, strain rad23, active compounds read low 1.02 | locus YEL061C, strain CIN8 (second series), active compounds read low 1.03 | locus YER015W, strain faa2, active compounds read low 1.02 | locus YER016W, strain bim1, active compounds read low 1.02 | locus YER110C, active compounds read low 0.992 | locus YER111C, strain swi4, active compounds read low 1.01 | locus YER155C, strain BEM2 (second series), active compounds read low 1.03 | locus YER155C, strain BEM2, active compounds read low 1 | locus YER167W, strain BCK2, active compounds read low 1.01 | locus YFR010W, strain ubp6, active compounds read low 1.01 | locus YGL078C, strain dbp3, active compounds read low 1 | locus YGL086W, strain mad1, active compounds read low 1.02 | locus YGL167C, strain pmr1, active compounds read low 1.02 | locus YGL173C, strain kem1, active compounds read low 1.01 | locus YGL227W, strain vid30, active compounds read low 1.02 | locus YGL240W, strain doc1, active compounds read low 1.02 | locus YGL248W, strain PDE1, active compounds read low 1.05 | locus YGL253W, strain hxk2, active compounds read low 1.01 | locus YGR078C, strain PAC10, active compounds read low 1.05 | locus YGR135W, strain pre9, active compounds read low 1.05 | locus YGR252W, strain gcn5, active compounds read low 1.08 | locus YHR013C, strain ard1, active compounds read low 1.02 | locus YHR027C, strain rpn1, active compounds read low 1.02 | locus YHR079C, strain IRE1 (second series), active compounds read low 0.995 | locus YHR094C, strain hxt1, active compounds read low 0.992 | locus YHR129C, strain ARP1, active compounds read low 1.03 | locus YHR142W, strain chs7, active compounds read low 1.03 | locus YHR200W, strain rpn10, active compounds read low 1.02 | locus YIL066C, strain RNR3, active compounds read low 1.02 | locus YIL073C, strain SPO22, active compounds read low 1.1 | locus YIL125W, strain kgd1, active compounds read low 1.01 | locus YIR030C, strain dcg1, active compounds read low 0.991 | locus YJL092W, strain hpr5, active compounds read low 1.01 | locus YJL095W, strain BCK1 (second series), active compounds read low 1.01 | locus YJL095W, strain BCK1, active compounds read low 1.1 | locus YJL115W, strain asf1, active compounds read low 1 | locus YJL129C, strain trk1, active compounds read low 1.03 | locus YJL134W, strain LCB3, active compounds read low 1.01 | locus YJL154C, strain vps35, active compounds read low 1.03 | locus YJL164C, strain tpk1, active compounds read low 1.03 | locus YJL166W, strain qcr8, active compounds read low 1.01 | locus YJL168C, strain set2, active compounds read low 1.01 | locus YJL187C, strain SWE1 (second series), active compounds read low 1.03 | locus YJL187C, strain SWE1, active compounds read low 1.02 | locus YJR043C, strain POL32, active compounds read low 1.09 | locus YKL009W, strain mrt4, active compounds read low 1 | locus YKL068W, active compounds read low 1.01 | locus YKL085W, strain MDH1 (second series), active compounds read low 0.994 | locus YKL085W, strain MDH1, active compounds read low 0.994 | locus YKL160W, strain elf1, active compounds read low 1.02 | locus YKL190W, strain CNB1, active compounds read low 1.02 | locus YKR001C, strain vps1, active compounds read low 1.06 | locus YKR026C, strain gcn3, active compounds read low 1.02 | locus YKR091W, strain srl3, active compounds read low 1.02 | locus YLL001W, strain dnm1, active compounds read low 1.01 | locus YLL026W, active compounds read low 1.02 | locus YLL041C, strain sdh2, active compounds read low 1.01 | locus YLR027C, strain aat2, active compounds read low 1.03 | locus YLR039C, strain RIC1, active compounds read low 1.13 | locus YLR058C, strain SHM2, active compounds read low 1.04 | locus YLR102C, strain apc9, active compounds read low 0.99 | locus YLR221C, strain rsa3, active compounds read low 1.01 | locus YLR258W, strain gsy2, active compounds read low 1.01 | locus YLR262C, strain YPT6 (second series), active compounds read low 1.03 | locus YLR268W, strain sec22, active compounds read low 1.04 | locus YLR320W, strain mms22, active compounds read low 1.02 | locus YLR330W, strain CHS5, active compounds read low 1.01 | locus YLR342W, strain FKS1 (second series), active compounds read low 1.03 | locus YLR342W, strain FKS1, active compounds read low 1.02 | locus YLR357W, strain rsc2, active compounds read low 1 | locus YLR370C, strain arc18, active compounds read low 1.01 | locus YLR371W, strain rom2, active compounds read low 1.02 | locus YLR384C, strain iki3, active compounds read low 1.04 | locus YLR418C, strain cdc73, active compounds read low 1.06 | locus YML016C, strain PPZ1, active compounds read low 1.01 | locus YML032C, strain rad52, active compounds read low 0.992 | locus YML120C, strain ndi1, active compounds read low 1.02 | locus YML124C, strain tub3, active compounds read low 0.99 | locus YMR058W, strain fet3, active compounds read low 1.01 | locus YMR078C, strain ctf18, active compounds read low 0.998 | locus YMR125W, strain sto1, active compounds read low 1.02 | locus YMR129W, active compounds read low 1.01 | locus YMR205C, strain PFK2, active compounds read low 1.02 | locus YMR223W, strain ubp8, active compounds read low 1.01 | locus YMR231W, strain pep5, active compounds read low 1 | locus YMR307W, strain GAS1, active compounds read low 1.2 | locus YNL067W, strain RPL9B, active compounds read low 1.03 | locus YNL071W, strain lat1, active compounds read low 1.02 | locus YNL153C, strain GIM3, active compounds read low 1.06 | locus YNL209W, strain ssb2, active compounds read low 1.02 | locus YNL233W, strain BNI4, active compounds read low 1.08 | locus YNL248C, strain rpa49, active compounds read low 1.01 | locus YNL250W, strain rad50, active compounds read low 1.01 | locus YNL271C, strain bni1, active compounds read low 0.997 | locus YNL298W, strain CLA4, active compounds read low 1.01 | locus YNL307C, strain MCK1, active compounds read low 0.995 | locus YNL322C, strain KRE1 (second series), active compounds read low 1.02 | locus YNR049C, strain mso1, active compounds read low 1.01 | locus YNR052C, strain pop2, active compounds read low 0.989 | locus YOL012C, strain htz1 1.07 | locus YOL147C, strain pex11, active compounds read low 1 | locus YOR001W, strain rrp6, active compounds read low 1.02 | locus YOR061W, strain CKA2, active compounds read low 1.02 | locus YOR069W, strain VPS5, active compounds read low 1.01 | locus YOR070C, strain gyp1, active compounds read low 1 | locus YOR080W, strain dia2, active compounds read low 1.01 | locus YOR083W, strain WHI5, active compounds read low 1.02 | locus YOR106W, strain vam3, active compounds read low 1.01 | locus YOR136W, strain idh2, active compounds read low 0.993 | locus YOR144C, strain elg1, active compounds read low 0.993 | locus YOR184W, strain ser1, active compounds read low 1.03 | locus YOR265W, strain rbl2, active compounds read low 1.01 | locus YOR270C, strain vph1, active compounds read low 1.05 | locus YOR290C, strain snf2, active compounds read low 1.02 | locus YOR316C, strain cot1, active compounds read low 1 | locus YPL051W, strain arl3, active compounds read low 0.993 | locus YPL055C, strain LGE1, active compounds read low 1.11 | locus YPL078C, strain atp4, active compounds read low 1.01 | locus YPL106C, strain sse1, active compounds read low 1.01 | locus YPL240C, strain hsp82, active compounds read low 1.01 | locus YPL241C, strain CIN2, active compounds read low 1.01 | locus YPR119W, strain clb2, active compounds read low 0.993 | locus YPR141C, strain kar3, active compounds read low 0.994 | locus YPR163C, strain tif3, active compounds read low 1.01 | locus YPR167C, strain met16, active compounds read low 1.01 | strain wtn01, active compounds read low 1.02
